FLuc inh: inhibitors of firefly (Photinus pyralis) luciferase | P08659 | purified P. pyralis luciferase, luminescence, biochemical | Potency, µM (titrated, usually from 115 µM), usual class: inhibitors | 2.5% of 76,000 active | AID 1347043; also: nearly all actives have a fitted effect of over 65% in size
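Luminescence read by CCD imaging after purified firefly luciferase (10nM final) was added to substrate buffer holding 10uM D-luciferin and 10uM ATP, pH 7.5, pre-dosed with compound.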
GPT2 inhibitor: GPT2 alanine aminotransferase inhibition | Q8TD30 | Recombinant GPT2, coupled pyruvate oxidase/HRP Amplex Red fluorescence | Potency, µM (doses to about 57.7 µM), without a hit: at the highest dose activity change, negative = inhibition, hits mostly inhibitors | 0.25% of 100,000 active; also: nearly all actives have a fitted effect of over 60% in size
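Fluorescence of coupled pyruvate oxidase/HRP/Amplex Red system (50uM Amplex, 30 min, dark) reports pyruvate formed by GPT2. Enzyme reaction: 10ng/uL GPT2, 2mM L-alanine, 250uM a-KG, 30 min room temperature, pH 7.5; 50uM AOA control.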
3T3 cytotox: NIH 3T3 cell cytotoxicity. 4.3% of 94,000 active. Potency, µM (series often up to 96.7 µM), for the others: at the top dose activity change, negative = cytotoxicity, hits mostly inhibitors. AID 1345082. NIH 3T3 viability, CellTiter-Glo ATP luminescence, 48-72 h; also: nearly all actives have a fitted effect of over 55% in size
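NIH 3T3 cells at 400 cells/well received 23 nL of compound by pintool and were incubated 48 or 72 h at 37 °C. Viability was read as ATP-coupled CellTiter-Glo luminescence.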
HEK293 tox: cytotoxic compounds in HEK 293 cells. HEK 293 viability, ATP luminescence (CellTiter-Glo), 48-72 h. Potency, µM (highest dose often 115 µM), for inactives: at the highest dose activity change, negative = cytotoxicity, most hits filed as inhibitors. 6.6% of 94,000 active; also: nearly all actives have a fitted effect of over 60% in size
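Cytotoxicity was scored by loss of ATP-coupled luminescence (CellTiter-Glo) in HEK 293 cells. Compound treatment ran 48 or 72 hr at 37 degree Celsius, 5% CO2, 95% humidity.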
hNpr1 antagonist: human Npr1 receptor antagonism | P16066 | HEK293 hNpr1 GloSensor cGMP, ANP-stimulated luminescence | Potency, µM (doses to about 46.3 µM), inactives show at the highest dose activity change, negative = inhibition, usual class: inhibitors | 1.6% of 76,000 active; calls by dose curve; also: nearly all actives have a fitted effect of over 60% in size
Target sequence (P16066 whole entry, looked up): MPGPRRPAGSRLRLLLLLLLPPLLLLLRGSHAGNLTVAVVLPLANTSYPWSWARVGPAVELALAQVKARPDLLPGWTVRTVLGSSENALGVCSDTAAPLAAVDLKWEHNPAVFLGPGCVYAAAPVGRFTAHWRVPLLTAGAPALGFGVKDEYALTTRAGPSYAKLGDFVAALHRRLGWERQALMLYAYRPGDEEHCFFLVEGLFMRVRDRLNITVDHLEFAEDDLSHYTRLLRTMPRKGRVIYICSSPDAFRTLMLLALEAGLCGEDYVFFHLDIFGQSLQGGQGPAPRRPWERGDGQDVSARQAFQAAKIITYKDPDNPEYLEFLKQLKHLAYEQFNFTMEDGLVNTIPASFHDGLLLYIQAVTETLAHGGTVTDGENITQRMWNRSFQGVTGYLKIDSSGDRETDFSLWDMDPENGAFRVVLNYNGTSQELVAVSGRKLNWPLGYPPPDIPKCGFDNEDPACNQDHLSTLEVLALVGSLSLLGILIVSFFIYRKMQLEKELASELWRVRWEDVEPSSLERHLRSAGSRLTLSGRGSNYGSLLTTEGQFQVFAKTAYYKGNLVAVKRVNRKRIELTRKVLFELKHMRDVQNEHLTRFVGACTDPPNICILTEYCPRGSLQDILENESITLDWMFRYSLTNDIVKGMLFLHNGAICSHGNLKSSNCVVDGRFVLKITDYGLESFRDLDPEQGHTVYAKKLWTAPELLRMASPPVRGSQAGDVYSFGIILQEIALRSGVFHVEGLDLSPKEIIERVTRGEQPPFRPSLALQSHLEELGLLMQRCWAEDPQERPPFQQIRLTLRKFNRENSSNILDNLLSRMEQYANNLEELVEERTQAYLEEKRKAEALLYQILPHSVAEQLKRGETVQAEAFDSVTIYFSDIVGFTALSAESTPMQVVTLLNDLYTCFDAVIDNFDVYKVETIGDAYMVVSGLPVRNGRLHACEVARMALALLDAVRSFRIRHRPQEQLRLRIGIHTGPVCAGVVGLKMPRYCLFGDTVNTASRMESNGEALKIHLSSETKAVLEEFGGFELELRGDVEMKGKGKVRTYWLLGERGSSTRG
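Compound pre-incubated 30 min at room temperature on GloSensor-loaded HEK293 cells stably carrying hNpr1 and the pGS-40F cGMP biosensor. Stimulation uses hNppA at 0.1 nM final; luminescence is taken at baseline and 20 min post-agonist.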
The depositor's hits bear a star; i = inactive; ? = inconclusive; / = not tested or not shown; ! = repeats disagree; [ ] = dose if it differs, or a comment. An excerpt weighted towards active compounds, which were near 10% of everything screened. Unless noted, calls follow the shape of the dose curve; as a rule, active = well fitted curve in the direction sought with a large enough effect; inconclusive = small, poorly fitted or top-dose-only effect, or another doubt; inactive = no such curve, though single readings can be large; an effect the other way counts as inactive or inconclusive. % is scaled to controls: 0 for no effect and ±100 for the full control effect; potency is read from the fitted curve at half-maximal effect.

SMILES	FLuc inh	GPT2 inhibitor	3T3 cytotox	HEK293 tox	hNpr1 antagonist
COC(=O)CNC(=O)c1cc(-c2ccc(Cl)nc2)nc2c1cnn2C	/	i	31.6µM*	-4.3%	/
O=C(NCc1ccccn1)C1CCCCN1Cc1ccc(-c2ccsc2)cc1 (centres undefined)	/	?	39.8µM*	39.8µM*	/
COc1ccc(Cn2c(=O)c(C(=O)N3CCN(C(=O)c4cccc(OC)c4)CC3)nc3cccnc32)cc1	/	i	-36.4%	-22.2%	/
CCCCOc1ccc(CN2C[C@@H]3C(=O)N(C)C(=O)[C@@H]3C2)cc1	28.2µM*	-7.0%	-7.7%	?	-21.1%
CSc1ccc(NC(=O)c2ccc3c(c2)N(C)C2CCCCCN2C3=O)cc1 (centres undefined)	?	i	?	?	?
CC1Oc2ccc(NC(=O)c3cccs3)cc2CN(Cc2ccccc2)C1=O (centres undefined)	i	i	?	25.1µM*	-13.1%
COc1ccccc1Nc1ccnc(N2CCCC(C(=O)NCC3CC3)C2)n1 (centres undefined)	/	-10.8%	35.5µM*	?	/
CC(=O)Nc1ccc(NC(=O)c2cc3n(n2)CC(c2ccc(Br)cc2)OC3)cc1 (centres undefined)	?	-2.6%	?	?	?
O=C(Nc1cc(-c2ccncc2)nn1-c1ccccc1)c1cccc(Br)c1	/	-10.5%	31.6µM*	?	/
COCCN1CC(CNc2nc(CCN)nc3sc(C)c(C)c23)CC1=O (centres undefined)	i	-5.0%	i	-2.6%	0.1%
CC(CNC(=O)C1CCN(C(=O)c2ncn3c2COC(c2ccc(F)cc2)C3)CC1)c1ccccc1 (centres undefined)	?	i	-15.7%	-6.2%	-1.6%
Cc1ccccc1Cn1cc(-c2ccncc2)cc1C(=O)NCc1ccncc1	i	-6.7%	?	?	-10.4%
O=C1CC2(CCN(C(=O)C3CCCN(C(=O)C4CC4)C3)CC2)Oc2ccccc2N1 (centres undefined)	/	3.5%	-15.2%	-3.0%	/
C=CCC1(CO)CCCN(Cc2cc(C3CCCCC3)no2)C1 (centres undefined)	i	-1.9%	?	39.8µM*	-15.5%
Cc1nn2c(c1-c1ccnn1C(C)C)N(Cc1ccc3c(c1)CCO3)CCC2	i	i	31.6µM*	?	-1.5%[70.6 µM]
O=C(NCc1ccccc1)N1CCC[C@H](n2c(=O)n(CC3CC3)c3cccnc32)C1	i	?	-23.5%	-27.8%	-4.0%
CN(C)c1cccc(Nc2cc3c(cn2)CN(Cc2ccccc2)CCN3)c1	22.4µM*	-15.7%[88.5 µM]	44.7µM*	28.2µM*	?
CC(C)CN1C(=O)CO[C@H](c2ccc(NC(=O)c3ccccc3)cc2)[C@H]1CO	i	i	?	100µM*	-24.1%[70.6 µM]
C=CCn1cc2c3c(cccc31)[C@H](CC(C)C)N[C@H](C(=O)NCc1ccc(F)cc1)C2	i	?	?	?	-19.4%[70.6 µM]
CC(C)C[C@@H]1N[C@H](C(=O)N2CCC(O)(c3ccccc3)CC2)Cc2cn(C)c3cccc1c23	i	i	31.6µM*	?	-1.3%
O=C(N[C@H]1[C@H](O)[C@H](O)C[C@@H]1c1ccc(C(F)(F)F)nc1)c1ccc2c(c1)OCCO2	i	i	-21.6%[174 µM]	-7.9%[172 µM]	-2.0%[70.6 µM]
COc1ccc(NC(=O)O[C@@H]2CO[C@H]3[C@@H]2OC[C@@H]3NS(=O)(=O)c2ccc(NC(C)=O)cc2)cc1	44.7µM*	0.0%	?	-5.7%	-0.6%
COC(=O)N(C)Cc1cccc(N2CCN(C(C)c3ccccc3)CC2)c1 (centres undefined)	/	/	?	44.7µM*	/
CC(C)N1CC(C(=O)NCc2ccc(Cl)cc2)NC1=O (centres undefined)	/	i	-30.1%[138 µM]	?	/
COc1ccccc1-c1cccc(CN2CCCC(C(=O)N3CCN(C(C)=O)CC3)C2)c1 (centres undefined)	/	1.2%	-31.5%	?	/
SMILES	FLuc inh	GPT2 inhibitor	3T3 cytotox	HEK293 tox	hNpr1 antagonist
COCc1nc(-c2ccc(OC3CN(C(=O)c4cccc(OC)c4)C3)cc2)no1	i	i	?	?	?
O=C1Nc2ccccc2C12CCN(Cc1ccc(C(F)(F)F)cc1)C2 (centres undefined)	/	i	?	?	/
CCCc1nc(C(=O)NCc2ccc(-n3ccnc3C)cc2)cs1	i	-9.0%	?	20µM*	-26.7%
Cn1ccc(NC(=O)c2ccc3c(c2)NC(C)(COc2ccccc2)CO3)n1 (centres undefined)	?	-22.4%[88.5 µM]	?	100µM*	?
COc1ccc(-c2cc(CC3(NCc4ccccc4)COC3)no2)cc1	i	2.2%[88.5 µM]	?	100µM*	5.1%[70.6 µM]
CSc1ccc(-c2ccc3c(c2)C(=O)N2CCN(C(=O)CC(C)(C)C)C[C@@H]2C(=O)N3)cc1	i	0.3%	?	35.5µM*	-20.4%
COc1ccc(NC(=O)N2Cc3[nH]cnc3C[C@H]2c2nc(-c3ccc(C(F)(F)F)cc3)no2)cc1	?	-12.5%	?	?	-4.0%
CN(Cc1ccccc1)Cc1cc(CC2(NCc3cccs3)COC2)no1	i	0.9%[88.5 µM]	-19.3%[138 µM]	?	-2.6%[70.6 µM]
COc1ccc(CN2Cc3[nH]cnc3C[C@H]2c2nc(-c3ccc4ccccc4c3)no2)cc1	i	?	39.8µM*	44.7µM*	-20.2%
CC(=O)N1CCC2(CC1)CCN(Cc1cccs1)c1ccccc1O2	i	3.6%	-32.4%	?	3.2%
CC(C(=O)N1Cc2c(C(=O)N3CCCC3)nn(C)c2C1)c1ccccc1 (centres undefined)	/	i	-22.6%	0.0%	/
Fc1ccccc1CC1CCN(CC2[C@H]3CNC[C@@H]23)CC1 (some centres undefined)	i	i	35.5µM*	?	4.1%
CN(CC1CCOCC1)C(=O)CCCc1ccccc1	39.8µM*	i	-5.0%	2.1%	-0.6%
CCCCn1c(=O)c(C(=O)N2CCN(C(=O)Nc3ccccc3)CC2)nc2cccnc21	/	-8.4%	-32.0%	1.5%	/
CC(C)c1nc2c(c(-c3ccc(O)cc3)n1)CN(Cc1cccc(C(F)(F)F)c1)CC2	i	i	22.4µM*	31.6µM*	-8.3%
COc1cccc(-c2ccc(C(=O)N3CCC(N[S+](=O)([O-])c4ccccc4)CC3)cc2)c1	/	i	?	20µM*	/
CCc1nc2c(c(-c3ccc(OC)cc3)n1)CCN(C(=O)c1ccccc1OC)CC2	/	i	?	-4.9%	/
COc1ccc(F)cc1-c1ccc(CN2CCC(NC(=O)c3ccc(Cl)cc3)C2)cc1 (centres undefined)	/	/	14.1µM*	?	/
CC(C)(C)NC(=O)C[C@@H]1CCNC[C@@H]1Cc1cc(CC2CCCCC2)on1	i	-10.2%[88.5 µM]	35.5µM*	44.7µM*	6.6%[70.6 µM]
Cc1ccc(-c2ccccc2CN2CCN(C(=O)N(C)C)CC2)cc1Cl	/	1.3%	?	31.6µM*	/
CN1C(=O)COC[C@@H]1[C@H](O)c1ccc(NC(=O)c2ccc3c(c2)OCO3)cc1	?	i	-22.5%[174 µM]	-18.9%[172 µM]	1.5%[70.6 µM]
O=C(Nc1cccc(-c2ccc(N3CCOCC3)nn2)c1)Nc1ccc(F)cc1F	2µM*	-19.5%	?	?	-23.9%
